Inconclusive results are not listed. Calls of active or inactive are those of the source. The call rests on the fitted dose curve; in most records, active means well fitted curve in either direction with a large enough effect; inconclusive means small, poorly fitted or top-dose-only effect; inactive means flat fitted curve, though single readings scatter.
molecular target: Neuropeptide S receptor (Homo sapiens) (UniProt Q6W5P4); assay: Confirmation Concentration-Response Assay for Antagonists of the Neuropeptide S Receptor: Robust Characterization of cAMP Signal Transduction; settings: CHO-NPSR cells, NPS-stimulated cAMP TR-FRET
Excerpt: NIH Chemical Genomics Center [NCGC] NIH Molecular Libraries Probe Production centers Network [MLPCN] MLPCN Grant: X01-DA026210-01 Assay Submitter (PI): Heilig, Markus Alexander NCGC Assay Overview: Neuropeptide S receptor (NPSR), previously known as GPR154, is a recently de-orphanized G protein coupled receptor. Its endogenous ligand is the 20 amino acids peptide Neuropeptide S (NPS). […] NPS and its receptor are found in various tissues. Specifically they are highly expressed in brain areas that have been implicated in modulation of arousal, stress and anxiety. Central administration of NPS in mice produces an unusual profile of activity by inducing wakefulness and arousal, while at the same time suppressing anxiety. Therefore, NPSR may represent a novel drug target for the treatment of sleep and anxiety disorders. To identify NPSR antagonists, we developed a cell-based cAMP assay. NPS can stimulate the production of cAMP in Chinese hamster ovary cells stably expressing NPS receptor. This change in intracellular cAMP level can be detected by a homogeneous LANCE cAMP assay based on the TR-FRET (time resolved fluorescence resonance energy transfer) between a europium-labeled cAMP tracer complex and a cAMP-specific antibody labeled with Alexa Fluor 647. The europium-labeled cAMP tracer complex is formed by the tight interaction between Biotin-cAMP (b-cAMP) and streptavidin labeled with Europium-W8044 chelate (Eu-SA). Light pulse at 320 nm excites the europium of the cAMP tracer and the energy emitted is transferred to the Alexa molecule bound to the cAMP antibody, generating a TR-FRET signal at 665 nm. Residual energy from the europium will produce a light at 620 nm. The native unlabeled cAMP from cell lysates competes with the europium-cAMP tracer for antibody binding and reversely reduces the emission signal of Alexa by interrupting FRET between the two labeled molecules. Both emission signals from the FRET donor (620 nm) and the acceptor (665 nm) can be detected by a plate reader in the TRF mode. Expression of result in fluorescence ratio (665 nm/620 nm) helps to normalize differences due to cell density and reagent dispensing. This assay was successfully optimized to a 1536-well plate format. Select compounds from the primary screen (AID 1461) were chosen for confirmation based on potency, efficacy, SAR, and activity across other assays in PubChem and at NCGC. Other compounds are analogs of active compounds from the primary screen. This particular assay uses a high density of sampling across concentration-response space to establish more confidence estimates of potency.
NCGC Assay Protocol Summary: A Chinese hamster ovary (CHO) cell line stably expressing the NPS receptor (CHO-NPSR) was obtained from Dr. Heilig lab at NIAAA and maintained in F-12 Kaighn's media (Invitrogen, Carlsbad, CA, 21127) supplemented with 10 % FBS, 100 units/ml penicillin, 100 ug/ml streptomycin and 250 ug/ml geneticin at 37C, 5% CO2 in a humidified atmosphere. Before the assay, aliquots of cells were frozen and stored at -135C. The assay was performed in 1536-well format. Data are reported for both the ratio of the two emission wavelengths, and also for the component 'donor' channel, Em2=620. […] IC50 values were determined from concentration-response data modeled with the standard Hill equation. NPS 1536-well assay protocol: (1) Fresh or frozen CHO-NPSR cells were suspended in F-12 Kaighn's media supplemented with 10 % FBS, 100 units/ml penicillin and 100 ug/ml streptomycin. Cells were plated at 4 ul/well (1200 cells) to white, tissue culture treated 1536-well plates, and then cultured at 37C, 5 % CO2 for 16 to 30 hours. (2) Add 23 nl/well of compound in DMSO solution. The final titration for each compound was between 0.6 nM and 46 uM. […]

Neuropeptide S receptor (Homo sapiens), sequence (Q6W5P4 whole entry, looked up): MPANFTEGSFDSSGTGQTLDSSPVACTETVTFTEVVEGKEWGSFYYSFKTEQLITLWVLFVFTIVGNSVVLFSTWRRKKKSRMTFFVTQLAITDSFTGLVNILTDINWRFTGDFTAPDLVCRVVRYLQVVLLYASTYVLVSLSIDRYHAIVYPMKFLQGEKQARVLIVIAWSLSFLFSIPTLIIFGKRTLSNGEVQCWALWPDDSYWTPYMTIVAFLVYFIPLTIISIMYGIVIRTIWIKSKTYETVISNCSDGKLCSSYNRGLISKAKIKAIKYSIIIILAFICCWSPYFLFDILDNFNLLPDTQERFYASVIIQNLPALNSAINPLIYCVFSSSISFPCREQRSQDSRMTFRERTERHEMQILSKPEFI

| Structure (SMILES) | Potency |
| --- | --- |
| Cc1c(P(=S)(c2ccccc2)c2ccccc2)[n+]2ccccc2n1CCCCc1ccccc1 | 1.1 nM (active) |
| Cc1c(P(=S)(c2ccccc2)c2ccccc2)[n+]2ccccc2n1CCc1ccccc1 | 2100 nM (active) |
| Cc1c(P(=S)(c2ccccc2)c2ccccc2)[n+]2ccccc2n1Cc1ccccc1 | 1250 nM (active) |
| Cc1c(P(=S)(c2ccccc2)c2ccccc2)[n+]2ccccc2n1C/C=C/c1ccccc1 | 44.5 nM (active) |
| Cc1c(P(=S)(c2ccccc2)c2ccccc2)[n+]2ccccc2n1C | 1670 nM (active) |
| Cc1nc2ccccn2c1P(=S)(c1ccccc1)c1ccccc1 | 17700 nM (active) |
| Cc1c(P(=S)(c2ccccc2)c2ccccc2)[n+]2ccccc2n1CCCCCc1ccccc1 | 705 nM (active) |
| Cc1c(P(=S)(c2ccccc2)c2ccccc2)[n+]2ccccc2n1CCCc1ccccc1 | 106 nM (active) |

Reference: PubChem BioAssay AID434936 (National Center for Advancing Translational Sciences (NCATS), 2010)
